Results from PubChem BioAssay (NCI).
About 83,000 compounds went through this panel and 20% of them were active in at least one assay; those are over-represented in the sample as a whole.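 In brief: 96-well plates, 48 h treatment, single concentration, percent growth endpoint.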 A number with no mark means an inactive call. Activity calls are given as the source filed them. How the source made its calls: active means growth percent below 10; inactive means the rest.

These compounds were tested on SF-539 CNS (assay: NCI-60 one-dose screen, 48 h (100 = growth as untreated, 0 = no growth, -100 = all killed)). Conditions: 10 µM unless noted.

For Cc1nn(-c2ccc(F)cc2)c2ncnc(Oc3ccc(NC(=O)Nc4ccc(Cl)c(C(F)(F)F)c4)cc3)c12, which growth is on record?
Its growth is 96.8%.

COc1ccc(C(=O)c2sc3nc(C)cc(C)c3c2N)cc1OC was tested. Which growth did it give?
Its growth is 92.2%.

C=CC(=O)Nc1cccc(-c2nc(SC)nc(Nc3ccccc3OC)c2C#N)c1 was tested. Which growth did it give?
Its growth is 68.6%.

Nc1nc2ncc(CCNc3ccc(C(=O)O)cc3)nc2c(=O)[nH]1 was tested. Which growth did it give?
Its growth is 101%.

Which growth does the source give for CCCSc1ccc2nc(NC(=O)OC)[nH]c2c1 here?
The growth was 4.44% (active).

With CCCc1cc(=O)n2c(C(=O)Nc3ccc(F)cc3)c(C(=O)Nc3ccc(F)cc3)sc2n1 as the compound, how does the growth read?
Its growth is 63.2% [30 µM].

How did the growth turn out when O=C(/C=C/c1ccccc1)c1ccc(O)c(CN2CCN(c3cc4c(cc3F)c(=O)c(C(=O)O)cn4C3CC3)CC2)c1 was run?
The growth was 10.3%.

With CCOC(=O)c1sc2nc(-c3cccc(OC)c3)nc(N3CCOCC3)c2c1C as the compound, how does the growth read?
Its growth is 98.8%.

For CCCCCCCCCCCCC[N+](C)(C)Cc1ccccc1, which growth is on record?
Its growth is -73% (active).

With CCCOc1ccc2nc(NC(=O)OC)[nH]c2c1 as the compound, how does the growth read?
The growth was 7.37% (active).

With Nc1n[nH]c2ccc([C@@H]3Nc4ccc5cn[nH]c5c4[C@H]4C5CCC(C5)[C@@H]34)cc12 (some centres not stated) as the compound, how does the growth read?
The growth was -19.6% (active).

O=c1nc2oc3ccc4ccccc4c3cc-2s1 was tested. Which growth did it give?
Its growth is -25.1% (active).

Which growth does the source give for COC(=O)c1cccc(NC(=O)c2ccc(-c3cccc(N)c3)o2)c1 here?
Its growth is 92.6%.

CCOC(=O)c1c(C)oc2ncnc(N3CCN(C(=S)Nc4ccccc4)CC3)c12 was tested. Which growth did it give?
Its growth is 91.8%.

With CCCCN(CCCC)CCCn1c(-c2ccccc2)ccc1-c1ccccc1 as the compound, how does the growth read?
Its growth is 67.4%.

CN1CCN(CCCOc2cccc3nc(Nc4ccc(Cl)c(F)c4)ccc23)CC1 was tested. Which growth did it give?
The growth was 16.9%.

COc1cccc(/C=N/NC(=O)c2ccccc2Nc2ccnc(C(F)(F)F)c2)c1O was tested. Which growth did it give?
The growth was 0.849% (active).

How did the growth turn out when COc1cc2nc(N3CCCC3)nc(NCc3ccccc3)c2cc1OC was run?
The growth was 52.4%.

How did the growth turn out when COc1cc2c(cc1-c1c(C)noc1C)ncc1nc(-c3ccccn3)n([C@H](C)COC(F)F)c12 was run?
The growth was 41.7%.

For COc1cccc(-c2nc3sccn3c2-c2ccnc(NCCCNS(=O)(=O)c3c(Cl)cccc3Cl)c2)c1, which growth is on record?
The growth was 95%.

N#Cc1c(-c2ccc(Cl)cc2)nc(NN=Cc2ccco2)nc1N1CCOCC1 was tested. Which growth did it give?
The growth was 75.3%.

For O=C(Nc1cccc2[nH]c(C(F)(F)F)nc12)c1ccc(-n2cnnn2)cc1, which growth is on record?
The growth was 103%.

Which growth does the source give for CC1CCNC(C)C1 (configuration not stated) here?
The growth was 99%.

CCN(CC)c1ccc(-c2cc(-c3cc(OC)c(OC)c(OC)c3)nc(N3CCOCC3)c2C#N)cc1 was tested. Which growth did it give?
Its growth is 35.6%.

What follows are compounds tested on UACC-257 melanoma in the same assay as above. Conditions: 10 µM unless noted.

How did the growth turn out when C=CC(=O)Nc1cccc(-c2nc(SC)nc(NCc3ccccc3)c2C#N)c1 was run?
Its growth is 64.9%.

With COC(=O)c1ccc2oc(NC(=O)c3ccc(Nc4ccc([N+](=O)[O-])cc4C)c([N+](=O)[O-])c3)nc2c1 as the compound, how does the growth read?
Its growth is 103%.

For COc1cc(/C=C/c2cc(/C=C/c3ccc(O)c(OC)c3)n(-c3c(Cl)cccc3Cl)c(=O)n2)ccc1O, which growth is on record?
The growth was 41.1%.

Which growth does the source give for CSc1nc(Nc2cccc(NC(=O)CCl)c2)c(C#N)c(-c2cccc([N+](=O)[O-])c2)n1 here?
The growth was 84.6%.

For CC(C)(C)N1CCC1CN (configuration not stated), which growth is on record?
The growth was -6.55% (active).

Which growth does the source give for Cc1ccc(NC(=O)/C=C/c2ccccc2)c(C(N)=O)c1 here?
Its growth is 63.2%.

With COc1ccc(-n2nc(C)c3c(Nc4ccc(NC(=O)Nc5cccc(C(F)(F)F)c5)cc4)ncnc32)cc1 as the compound, how does the growth read?
The growth was -1.66% (active).

O=C1OCC2=C1C(c1ccncc1)c1cc3c(cc1N2CCO)OCO3 (configuration not stated) was tested. Which growth did it give?
The growth was 99.5%.

For C#Cc1cccc(NC(=O)c2ccccc2NC(=O)C=C)c1, which growth is on record?
Its growth is 104% [8.25 µM].

CCOc1cc2ncc(C#N)c(Nc3ccc(F)c(Cl)c3)c2cc1NC(=O)CC1CCSS1 (configuration not stated) was tested. Which growth did it give?
The growth was -53.6% (active).

For CN(Cc1cc(Cl)cc(Cl)c1O)Cc1cc(Cl)cc(Cl)c1O, which growth is on record?
Its growth is 82.4%.

How did the growth turn out when CC(=O)O[C@H]1[C@@H]2OC(=O)C(CSc3ccccc3)[C@@H]2C[C@H]2O[C@]2(C)CC/C=C(\C)CCC[C@@H]1C (some centres not stated) was run?
Its growth is 15.8%.

For COc1ccc(/C=N/C2=C(C#N)C(c3ccc(N(C)C)cc3)c3ccc4ccccc4c3O2)cc1 (configuration not stated), which growth is on record?
Its growth is 79.3%.

For C[n+]1ccccc1/C=C/c1ccc2cccc(O)c2n1, which growth is on record?
The growth was 97.5%.

With Cc1nn(-c2ccc(F)cc2)c2ncnc(Oc3ccc(NC(=O)Nc4ccc(Cl)c(C(F)(F)F)c4)cc3)c12 as the compound, how does the growth read?
The growth was 99.9%.

For COc1ccc(C(=O)c2sc3nc(C)cc(C)c3c2N)cc1OC, which growth is on record?
Its growth is 95.1%.

Which growth does the source give for C=CC(=O)Nc1cccc(-c2nc(SC)nc(Nc3ccccc3OC)c2C#N)c1 here?
Its growth is 57.5%.

Which growth does the source give for Nc1nc2ncc(CCNc3ccc(C(=O)O)cc3)nc2c(=O)[nH]1 here?
The growth was 104%.

How did the growth turn out when CCCSc1ccc2nc(NC(=O)OC)[nH]c2c1 was run?
The growth was 59.3%.

Which growth does the source give for CCCc1cc(=O)n2c(C(=O)Nc3ccc(F)cc3)c(C(=O)Nc3ccc(F)cc3)sc2n1 here?
The growth was 67.2% [30 µM].

For O=C(/C=C/c1ccccc1)c1ccc(O)c(CN2CCN(c3cc4c(cc3F)c(=O)c(C(=O)O)cn4C3CC3)CC2)c1, which growth is on record?
Its growth is 31.7%.

Which growth does the source give for CCOC(=O)c1sc2nc(-c3cccc(OC)c3)nc(N3CCOCC3)c2c1C here?
The growth was 115%.

Which growth does the source give for CCCCCCCCCCCCC[N+](C)(C)Cc1ccccc1 here?
The growth was -44.2% (active).

With CCCOc1ccc2nc(NC(=O)OC)[nH]c2c1 as the compound, how does the growth read?
The growth was 47.3%.

How did the growth turn out when Nc1n[nH]c2ccc([C@@H]3Nc4ccc5cn[nH]c5c4[C@H]4C5CCC(C5)[C@@H]34)cc12 (some centres not stated) was run?
The growth was 72.6%.

For O=c1nc2oc3ccc4ccccc4c3cc-2s1, which growth is on record?
Its growth is 51.6%.

For COC(=O)c1cccc(NC(=O)c2ccc(-c3cccc(N)c3)o2)c1, which growth is on record?
The growth was 112%.

CCOC(=O)c1c(C)oc2ncnc(N3CCN(C(=S)Nc4ccccc4)CC3)c12 was tested. Which growth did it give?
The growth was 98%.

CCCCN(CCCC)CCCn1c(-c2ccccc2)ccc1-c1ccccc1 was tested. Which growth did it give?
Its growth is 90.1%.

CN1CCN(CCCOc2cccc3nc(Nc4ccc(Cl)c(F)c4)ccc23)CC1 was tested. Which growth did it give?
Its growth is -31% (active).

For COc1cccc(/C=N/NC(=O)c2ccccc2Nc2ccnc(C(F)(F)F)c2)c1O, which growth is on record?
The growth was 8.18% (active).

With COc1cc2nc(N3CCCC3)nc(NCc3ccccc3)c2cc1OC as the compound, how does the growth read?
Its growth is -46.6% (active).

COc1cc2c(cc1-c1c(C)noc1C)ncc1nc(-c3ccccn3)n([C@H](C)COC(F)F)c12 was tested. Which growth did it give?
Its growth is 44.4%.

Which growth does the source give for COc1cccc(-c2nc3sccn3c2-c2ccnc(NCCCNS(=O)(=O)c3c(Cl)cccc3Cl)c2)c1 here?
The growth was 95.2%.

Which growth does the source give for N#Cc1c(-c2ccc(Cl)cc2)nc(NN=Cc2ccco2)nc1N1CCOCC1 here?
The growth was 87.9%.

For O=C(Nc1cccc2[nH]c(C(F)(F)F)nc12)c1ccc(-n2cnnn2)cc1, which growth is on record?
Its growth is 107%.

How did the growth turn out when CC1CCNC(C)C1 (configuration not stated) was run?
Its growth is 110%.

With CCN(CC)c1ccc(-c2cc(-c3cc(OC)c(OC)c(OC)c3)nc(N3CCOCC3)c2C#N)cc1 as the compound, how does the growth read?
The growth was -23.5% (active).
